Data on 44 molecules can be found in PubChem BioAssay AID1259417 (TB Discovery Research, Infectious Disease Research Institute, 2018).

Screen size: about 1,100 compounds; about 760 (69%) were called active. No rule for the calls is given here. So high a share suggests a set chosen from earlier hits. This is one part of the list.

A short description of this experiment: M. tuberculosis growth inhibition, HTS (AID 1259417).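 Also: bacteria grown with compound for 5 days at 37 °C.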 The settings on record: stronger effect = higher value, concentration not given here.
Where [1] appears, read: M. tuberculosis DsRed fluorescence growth inhibition.
Where [2] appears, read: M. tuberculosis growth inhibition.

By inhibition is commonly meant the relative decrease from the control value, in per cent. As to `Cc1oc2c(c1C(=O)Nc1cccc3ccccc13)CCCC2`, the inhibition by setting is: under setting [1], 13.4% (inactive); under setting [2], 21.7%.
`O=C(Nc1nc2c(s1)CCCC2)c1ccc(Br)s1`: the inhibition is 42.7% (active) under setting [1] and 18.9% under setting [2].
The matching figures for `COc1ccc2nc(C)c3cc(C)oc3c2c1`: 99.8% (active) and 99.6%.
With `CSc1ccc(C(=O)C2CCCN(Cc3cc4ccccc4[nH]3)C2)cc1` (stereo not drawn), the inhibition reads like this: under setting [1], 4.22% (inactive); under setting [2], -24.7%.
Turning to `CC1CC(C)CN(C(=O)COC(=O)c2cc3ccccc3cc2O)C1` (stereo not drawn), the inhibition under setting [1] was 36.3% (active) and the inhibition under setting [2] is 90.7%.
The corresponding values for `O=S1(=O)C=CC2ON=C(c3ccc(C(F)(F)F)cc3)C21` (stereo not drawn) are 99.5% (active) and 96.8%.
For the molecule `COC(=O)c1ccc(OCC(=O)Nc2ccccc2F)cc1`, the inhibition reads like this: under setting [1], 14.1% (active); under setting [2], 74.2%.
As for `CCOC(=O)COc1ccc2c(=O)c(-c3ccccc3Cl)c(C)oc2c1C`, the inhibition under setting [1] is 41.3% (active) and the inhibition under setting [2] is 87.5%.
`Oc1ccc(Br)cc1-c1nc(-c2cccs2)c(-c2cccs2)[nH]1`: the inhibition is 1.19% (inactive) under setting [1] and -11.5% under setting [2].
Take `Cc1ccc(Nc2nnc(SCC(=O)Nc3cccnc3Cl)s2)cc1C`: the inhibition under setting [1] is 3.89% (inactive) and the inhibition under setting [2] was -3.4%.
On to `COc1ccccc1C(=O)Nc1nnc(-c2cc(C)ccc2C)o1`, for which the inhibition is -3.37% (inactive) under setting [1] and -7.24% under setting [2].
For the molecule `Cc1cccc(OCc2nnc(SCC(=O)OC3CCCCC3)o2)c1`, the inhibition under setting [1] is 82.9% (active) and the inhibition under setting [2] turned out to be 94.9%.
As for `O=[N+]([O-])c1ccc(/C=N/n2c(CO)nc3ccccc32)s1`, the inhibition is 96.6% (active) under setting [1] and 97.7% under setting [2].
The corresponding values for `COc1ccc(OC(C)C(=O)Nc2ccc(I)cc2)cc1` (stereo not drawn) are 76% (active) and 79.3%.
Turning to `COc1cccc(NC(=O)c2c(NC(=O)c3cccc(C)c3)sc3c2CCC3)c1`, the inhibition under setting [1] is -1.15% (inactive) and the inhibition under setting [2] is -10.7%.
For the molecule `CCCCCCc1cc2cc(C(=O)NC)c(=N)oc2cc1O`, the inhibition is, setting by setting: under setting [1], -2.33% (inactive); under setting [2], -16.9%.
The matching figures for `Cc1ccc(C)c(-c2nnc(NC(=O)c3ccc([N+](=O)[O-])s3)o2)c1`: 98.9% (active) and 97.4%.
Turning to `COC(=O)C(CC(C)C)NC(=O)/C=C/c1ccccc1Cl` (stereo not drawn), the inhibition was 11.6% (inactive) under setting [1] and 28.6% under setting [2].
The matching figures for `Cc1cc(OC(=O)C2CC2)c2c3c(c(=O)oc2c1)CCCC3`: 22% (inactive) and 21.7%.
As for `COc1ccc(-c2nc(NC(=O)c3ccccc3)n[nH]2)cc1OC`, the inhibition reads like this: under setting [1], 97.2% (active); under setting [2], 96.7%.
For `S=C(NCc1ccc(Cl)cc1)N1CCN(CC=Cc2ccccc2)CC1`, the inhibition reads like this: under setting [1], 5.55% (inactive); under setting [2], -11%.
As for `CCOC(=O)c1c(-c2ccc(C)o2)csc1NC(=S)NC(=O)N(C)C`, the inhibition reads like this: under setting [1], 2.65% (inactive); under setting [2], -1.32%.
With `OC(COc1ccc2ccccc2c1)CN1CCCN(CC(O)COc2ccc3ccccc3c2)CC1` (stereo not drawn), the inhibition under setting [1] was 37.5% (active) and the inhibition under setting [2] came out at 79.7%.
On to `CCOC(=O)CSCC(=O)Nc1c(C(=O)C2CC2)oc2ccccc12`, for which the inhibition was 27.6% (active) under setting [1] and 48.3% under setting [2].
The corresponding values for `CCCn1c(CNc2ccccc2O)nc2ccccc21` are 99.4% (active) and 100%.
The corresponding values for `COc1ccc(N2C(=O)C(F)(F)C2c2ccccc2F)cc1` (stereo not drawn) are 33.6% (active) and 75.8%.
The matching figures for `CCCCn1c(=O)c(C(=O)Nc2nnc(C(C)C)s2)c(O)c2ccccc21`: 76.9% (active) and 72.9%.
With `O=C(OCC#CCSc1nnc(-c2ccc(Br)cc2)o1)c1cccs1`, the inhibition is 33.6% (active) under setting [1] and 31.6% under setting [2].
In the case of `CCC(=Nc1ccccc1O)C1=C(O)CC(c2ccccc2)CC1=O` (stereo not drawn), the inhibition is 98.9% (active) under setting [1] and 98.8% under setting [2].
Take `COc1cc(NC(=O)c2ccc3c(c2)OCCO3)ccc1NC(=O)c1ccccc1Cl`: the inhibition is 2.06% (inactive) under setting [1] and 9.67% under setting [2].
For `CCCOc1ccccc1NC(=O)Nc1ccc(Cl)c(Cl)c1`, the inhibition runs as follows: under setting [1], 0.884% (inactive); under setting [2], -14.7%.
Regarding `COC(=O)c1c(NC(=O)c2cc(OC)cc(OC)c2)sc2c1C(C(=O)OC)CC2` (stereo not drawn), the inhibition by setting is: under setting [1], -0.558% (inactive); under setting [2], -13.8%.
On to `Cc1ccc(-c2csc(NC(=O)C[n+]3cc(-c4ccc(C)cc4)n4c3CCC4)n2)cc1`, for which the inhibition by setting is: under setting [1], 13.7% (inactive); under setting [2], 7.92%.
Turning to `COC(=O)COc1ccc(NC(=O)c2ccccc2C)cc1`, the inhibition under setting [1] was 83.1% (active) and the inhibition under setting [2] stood at 93.5%.
The corresponding values for `O=C(CC(SCc1ccco1)c1cccc([N+](=O)[O-])c1)c1ccco1` (stereo not drawn) are 96.9% (active) and 97.7%.
`FC(F)(F)c1ccccc1Nc1nc(-c2ccccn2)cs1`: the inhibition is, setting by setting: under setting [1], 90.1% (active); under setting [2], 86.1%.
Regarding `Cc1cc(NC(=O)c2ccc([N+](=O)[O-])o2)c(C)cc1I`, the inhibition under setting [1] is 88% (active) and the inhibition under setting [2] came to 92%.
The matching figures for `CCOC(=O)COc1cccc(C=C2Oc3cc(OC)ccc3C2=O)c1`: 31.7% (active) and 54%.
Consider `COC(=O)COc1ccc(NC(=O)c2ccccc2F)cc1`, for which the inhibition is 77.8% (active) under setting [1] and 78.9% under setting [2].
Take `Cc1ccc(-c2nnc(SCC(=O)Nc3cc(C)on3)o2)cc1`: the inhibition runs as follows: under setting [1], 2.19% (active); under setting [2], 50.5%.
Consider `CC(=O)c1cccc(Nc2nc(-c3ccccn3)cs2)c1`, for which the inhibition reads like this: under setting [1], 70.5% (active); under setting [2], 74.6%.
For `O=C(c1cccc(Cl)c1)N1N=C(c2ccc(Cl)cc2)CC1(O)C(F)(F)F` (stereo not drawn), the inhibition is 7.75% (inactive) under setting [1] and 23.1% under setting [2].
As to `Cc1ccc(C)c(OCC(=O)Nc2ccc(C(=O)OC(C)C)cc2)c1C`, the inhibition runs as follows: under setting [1], 8.22% (inactive); under setting [2], -22.5%.
As for `COc1ccc(OC(C)C(=O)Nc2ccc(Cl)cc2C)cc1` (stereo not drawn), the inhibition is 1.5% (inactive) under setting [1] and -1.86% under setting [2].
